# From ChEMBL document CHEMBL3988442, “University of Dundee, Small-Polar-MMV Screening Library” (2021)
# For some assays here: Entries with a potency or affinity are not part of this list.
# What was measured:
# Set-up in all cases: scale not given: direction of the effect not stated beside the values
# [1] = target: Protein translocase subunit SecA (Escherichia coli (strain K12)) (UniProt P10408); experiment: Assay to Identify E. coli SecA ATPase Inhibitors; assay type: functional; settings: 30 µM
# [2] = target: T1, Ubiquitin-activating enzyme e1, putative (Leishmania donovani (strain BPK282A1)) (UniProt E9BSI1); experiment: Leishmania donovani Ubiquitin Activating Enzyme (LdE1); assay type: functional; settings: 30 µM
# T1 sequence (whole entry): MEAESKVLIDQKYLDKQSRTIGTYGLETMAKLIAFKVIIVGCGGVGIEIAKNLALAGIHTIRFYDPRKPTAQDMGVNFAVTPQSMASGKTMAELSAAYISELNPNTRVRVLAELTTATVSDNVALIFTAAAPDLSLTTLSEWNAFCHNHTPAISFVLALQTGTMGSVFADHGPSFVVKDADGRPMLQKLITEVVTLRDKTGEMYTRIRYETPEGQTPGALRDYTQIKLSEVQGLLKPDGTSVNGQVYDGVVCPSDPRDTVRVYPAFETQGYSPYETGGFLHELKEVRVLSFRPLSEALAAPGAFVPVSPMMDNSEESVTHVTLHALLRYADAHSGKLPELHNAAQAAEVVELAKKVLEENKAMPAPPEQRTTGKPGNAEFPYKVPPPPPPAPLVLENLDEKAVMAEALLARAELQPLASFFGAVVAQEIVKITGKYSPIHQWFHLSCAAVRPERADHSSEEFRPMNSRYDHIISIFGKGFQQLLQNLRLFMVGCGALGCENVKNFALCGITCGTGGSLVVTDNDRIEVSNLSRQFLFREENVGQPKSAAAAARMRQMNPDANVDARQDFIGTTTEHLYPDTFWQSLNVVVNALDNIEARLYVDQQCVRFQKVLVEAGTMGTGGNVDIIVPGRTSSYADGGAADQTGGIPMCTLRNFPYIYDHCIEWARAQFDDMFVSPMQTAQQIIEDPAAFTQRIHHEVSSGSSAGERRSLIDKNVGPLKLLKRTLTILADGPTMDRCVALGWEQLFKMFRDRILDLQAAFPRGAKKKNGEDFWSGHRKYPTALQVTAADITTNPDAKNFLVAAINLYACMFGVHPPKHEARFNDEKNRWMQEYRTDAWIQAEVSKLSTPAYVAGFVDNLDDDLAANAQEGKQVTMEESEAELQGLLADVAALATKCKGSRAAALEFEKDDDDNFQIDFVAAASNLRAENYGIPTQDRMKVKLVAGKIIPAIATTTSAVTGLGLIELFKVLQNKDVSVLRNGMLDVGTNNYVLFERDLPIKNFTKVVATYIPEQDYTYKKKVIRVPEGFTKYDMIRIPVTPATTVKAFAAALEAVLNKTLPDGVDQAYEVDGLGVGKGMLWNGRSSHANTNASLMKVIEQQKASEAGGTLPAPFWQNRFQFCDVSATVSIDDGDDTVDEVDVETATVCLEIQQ
# [3] = target: AMP-activated protein kinase, AMPK (Homo sapiens) (UniProt P54646+O43741+P54619+Q9UGJ0+Q9Y478+Q13131+Q9UGI9); experiment: AMP-dependent Kinase enzyme assay. An in vitro enzyme assay that detects ADP turnover that is directly proportional to AMPK activity. This uses naive AMPK that is activated during the assay with MK-8722; assay type: functional; settings: 30 µM
# [4] = target: Sialic acid-binding Ig-like lectin 9 (Homo sapiens) (UniProt Q9Y336); experiment: Hs-Siglec9 ALPHAscreen SOP 20170721; settings: 10 µM
# Trypanosoma cruzi = experiment: Trypanosoma cruzi phosphomannomutase and mannose-1-phosphate guanylyltransferase assay; assay type: functional; settings: 10 µM
# [5] = target: T2, Arginase-2, mitochondrial (Homo sapiens) (UniProt P78540); experiment: in vitro enzyme assay to detect the production of urea directly proportional to the activity of Arginase II; assay type: functional; settings: 33.3 µM; note: in the data most compounds retested in dose-response had high values
# T2 sequence (whole entry): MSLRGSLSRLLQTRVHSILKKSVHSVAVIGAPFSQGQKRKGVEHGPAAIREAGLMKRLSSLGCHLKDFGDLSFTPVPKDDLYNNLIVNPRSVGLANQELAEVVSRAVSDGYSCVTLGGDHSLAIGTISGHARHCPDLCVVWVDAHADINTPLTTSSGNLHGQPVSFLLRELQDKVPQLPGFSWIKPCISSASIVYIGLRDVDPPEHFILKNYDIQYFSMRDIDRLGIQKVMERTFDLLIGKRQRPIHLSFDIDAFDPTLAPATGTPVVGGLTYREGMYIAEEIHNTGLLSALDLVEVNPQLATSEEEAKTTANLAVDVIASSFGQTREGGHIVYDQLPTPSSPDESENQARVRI
# [6] = target: T3, Proteasome subunit beta (Trypanosoma cruzi) (UniProt O96673); experiment: Trypanosoma cruzi proteasome chymotrypsin-like activity (TcProtChymo) assay.; note: in the data most compounds retested in dose-response had high values; assay type: functional; settings: 9.37 µM
# T3 sequence (whole entry): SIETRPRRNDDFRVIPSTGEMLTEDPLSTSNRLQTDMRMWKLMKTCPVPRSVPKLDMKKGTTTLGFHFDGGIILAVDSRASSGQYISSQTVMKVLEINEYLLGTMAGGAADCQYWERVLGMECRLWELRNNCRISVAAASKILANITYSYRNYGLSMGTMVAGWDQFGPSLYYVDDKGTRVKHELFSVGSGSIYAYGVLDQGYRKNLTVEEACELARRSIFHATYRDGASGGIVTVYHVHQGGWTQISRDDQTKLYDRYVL
# Homo sapiens = species on record: Homo sapiens; experiment: To identify inhibition of the IFN signalling (Jak-Stat) pathway via expression of an eGFP reporter gene under the control of an IFN-stimulated response element (ISRE) containing MxA promoter.; assay type: functional; settings: 30 µM
# [7] = target: T4, Tyrosyl-tRNA synthetase, putative (Trypanosoma cruzi (strain CL Brener)) (UniProt Q4DSP6); experiment: Trypanosoma cruzi tyrosyl tRNA synthetase (TcYRS) _High Tyrosine SOP; assay type: functional; settings: 30 µM; note: in the data most compounds retested in dose-response had high values
# T4 sequence (whole entry): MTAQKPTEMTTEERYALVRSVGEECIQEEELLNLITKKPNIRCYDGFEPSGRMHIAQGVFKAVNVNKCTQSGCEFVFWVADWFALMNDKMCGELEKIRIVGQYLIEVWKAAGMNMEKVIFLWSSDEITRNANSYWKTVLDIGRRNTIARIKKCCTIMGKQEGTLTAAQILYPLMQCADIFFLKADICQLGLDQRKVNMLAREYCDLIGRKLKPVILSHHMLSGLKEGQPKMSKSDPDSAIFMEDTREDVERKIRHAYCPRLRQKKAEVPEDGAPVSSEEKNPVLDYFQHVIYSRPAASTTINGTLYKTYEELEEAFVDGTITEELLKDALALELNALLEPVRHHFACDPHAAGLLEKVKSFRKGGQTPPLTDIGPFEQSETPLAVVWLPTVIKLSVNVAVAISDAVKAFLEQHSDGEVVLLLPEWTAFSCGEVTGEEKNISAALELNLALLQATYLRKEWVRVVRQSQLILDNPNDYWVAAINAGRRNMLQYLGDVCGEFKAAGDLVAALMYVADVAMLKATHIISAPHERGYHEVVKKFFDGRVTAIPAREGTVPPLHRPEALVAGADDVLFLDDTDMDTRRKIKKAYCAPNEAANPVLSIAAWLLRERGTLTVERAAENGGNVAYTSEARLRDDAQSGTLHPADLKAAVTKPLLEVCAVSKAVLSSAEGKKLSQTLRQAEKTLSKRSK
# [8] = target: T4, Tyrosyl-tRNA synthetase, putative (Trypanosoma cruzi (strain CL Brener)); experiment: Trypanosoma cruzi tyrosyl tRNA synthetase (TcYRS) SOP; assay type: functional; settings: 30 µM
# [9] = target: Chromo domain-containing protein 1 (Saccharomyces cerevisiae (strain ATCC 204508 / S288c) (Baker's yeast)) (UniProt P32657); experiment: ScCHD-1 Enzyme Inhibition Assay; assay type: functional; settings: 30 µM; note: in the data most compounds retested in dose-response had high values
# Chain of Chromo domain-containing protein 1 (Saccharomyces cerevisiae (strain ATCC 204508 / S288c) (Baker's yeast)) (P32657 whole entry, the tested form may be a part): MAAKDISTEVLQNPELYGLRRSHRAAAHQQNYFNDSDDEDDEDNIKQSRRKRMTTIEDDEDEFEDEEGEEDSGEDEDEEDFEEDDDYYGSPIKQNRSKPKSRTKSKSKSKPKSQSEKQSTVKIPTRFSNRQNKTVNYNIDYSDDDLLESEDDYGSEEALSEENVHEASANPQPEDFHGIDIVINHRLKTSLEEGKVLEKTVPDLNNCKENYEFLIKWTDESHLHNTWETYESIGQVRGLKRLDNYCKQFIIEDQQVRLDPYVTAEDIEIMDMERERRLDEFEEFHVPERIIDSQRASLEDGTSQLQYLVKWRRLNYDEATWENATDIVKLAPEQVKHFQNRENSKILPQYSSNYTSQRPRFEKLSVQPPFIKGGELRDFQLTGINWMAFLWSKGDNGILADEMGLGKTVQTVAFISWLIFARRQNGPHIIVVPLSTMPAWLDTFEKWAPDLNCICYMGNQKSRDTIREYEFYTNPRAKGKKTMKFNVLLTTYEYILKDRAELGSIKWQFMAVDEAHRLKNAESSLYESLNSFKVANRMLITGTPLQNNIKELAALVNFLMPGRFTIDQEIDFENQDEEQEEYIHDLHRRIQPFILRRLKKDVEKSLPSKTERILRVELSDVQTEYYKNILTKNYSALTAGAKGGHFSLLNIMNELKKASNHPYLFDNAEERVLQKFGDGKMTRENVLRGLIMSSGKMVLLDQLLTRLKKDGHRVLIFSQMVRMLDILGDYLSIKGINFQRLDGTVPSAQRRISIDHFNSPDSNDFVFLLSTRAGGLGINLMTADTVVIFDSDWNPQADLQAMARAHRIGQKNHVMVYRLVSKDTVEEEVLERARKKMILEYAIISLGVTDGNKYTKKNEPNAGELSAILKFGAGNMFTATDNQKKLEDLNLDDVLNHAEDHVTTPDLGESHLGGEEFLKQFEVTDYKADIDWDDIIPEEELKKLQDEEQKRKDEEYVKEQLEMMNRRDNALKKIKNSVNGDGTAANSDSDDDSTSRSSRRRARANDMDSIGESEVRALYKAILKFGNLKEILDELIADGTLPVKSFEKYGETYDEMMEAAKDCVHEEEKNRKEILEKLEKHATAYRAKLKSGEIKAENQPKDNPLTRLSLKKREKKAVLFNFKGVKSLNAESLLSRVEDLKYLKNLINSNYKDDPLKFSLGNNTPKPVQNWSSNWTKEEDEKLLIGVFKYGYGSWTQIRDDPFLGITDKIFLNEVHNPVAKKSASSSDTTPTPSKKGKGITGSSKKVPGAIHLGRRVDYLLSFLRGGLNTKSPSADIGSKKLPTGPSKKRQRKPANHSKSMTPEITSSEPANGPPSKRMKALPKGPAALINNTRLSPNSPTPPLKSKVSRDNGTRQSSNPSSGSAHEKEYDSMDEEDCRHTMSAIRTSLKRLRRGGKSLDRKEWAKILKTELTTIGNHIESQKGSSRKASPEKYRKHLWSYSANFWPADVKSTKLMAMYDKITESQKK
# Chain of Sialic acid-binding Ig-like lectin 9 (Homo sapiens) (Q9Y336 whole entry): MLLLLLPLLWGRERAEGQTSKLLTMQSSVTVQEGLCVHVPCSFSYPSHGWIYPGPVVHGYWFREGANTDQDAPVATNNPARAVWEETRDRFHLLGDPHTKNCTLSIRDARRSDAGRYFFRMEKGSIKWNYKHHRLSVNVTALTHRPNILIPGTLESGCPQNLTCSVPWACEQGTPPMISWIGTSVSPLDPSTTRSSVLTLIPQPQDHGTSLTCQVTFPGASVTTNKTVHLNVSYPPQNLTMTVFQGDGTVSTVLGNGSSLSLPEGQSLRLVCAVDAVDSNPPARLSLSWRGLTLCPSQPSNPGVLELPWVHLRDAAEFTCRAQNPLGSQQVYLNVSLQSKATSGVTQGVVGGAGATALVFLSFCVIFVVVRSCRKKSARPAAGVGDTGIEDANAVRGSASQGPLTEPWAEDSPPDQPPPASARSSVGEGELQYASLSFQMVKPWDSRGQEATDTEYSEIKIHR
# Chain of Protein translocase subunit SecA (Escherichia coli (strain K12)) (P10408 whole entry): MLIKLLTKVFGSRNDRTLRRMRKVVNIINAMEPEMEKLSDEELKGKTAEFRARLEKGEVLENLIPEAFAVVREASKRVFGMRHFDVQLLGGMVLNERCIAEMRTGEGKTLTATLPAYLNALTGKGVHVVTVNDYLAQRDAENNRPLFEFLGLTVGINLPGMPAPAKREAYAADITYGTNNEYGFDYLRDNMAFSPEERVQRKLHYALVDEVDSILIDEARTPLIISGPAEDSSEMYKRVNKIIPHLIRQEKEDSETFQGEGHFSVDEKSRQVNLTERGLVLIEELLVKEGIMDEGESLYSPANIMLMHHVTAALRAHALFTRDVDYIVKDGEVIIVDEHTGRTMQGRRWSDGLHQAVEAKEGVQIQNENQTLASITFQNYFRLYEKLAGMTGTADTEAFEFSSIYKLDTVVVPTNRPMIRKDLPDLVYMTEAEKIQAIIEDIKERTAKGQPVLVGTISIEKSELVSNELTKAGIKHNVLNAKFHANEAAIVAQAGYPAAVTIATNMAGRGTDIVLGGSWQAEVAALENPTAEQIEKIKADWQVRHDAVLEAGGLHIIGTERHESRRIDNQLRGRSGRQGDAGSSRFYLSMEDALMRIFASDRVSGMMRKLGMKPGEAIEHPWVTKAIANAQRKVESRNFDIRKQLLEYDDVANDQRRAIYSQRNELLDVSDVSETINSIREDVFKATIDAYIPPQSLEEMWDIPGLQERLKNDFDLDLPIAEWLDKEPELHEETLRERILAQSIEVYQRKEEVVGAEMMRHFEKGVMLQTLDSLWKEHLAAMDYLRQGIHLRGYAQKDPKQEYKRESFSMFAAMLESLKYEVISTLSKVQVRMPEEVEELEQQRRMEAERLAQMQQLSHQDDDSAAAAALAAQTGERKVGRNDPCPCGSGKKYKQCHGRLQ
SMILES,Percent Effect [1],Percent Effect [2],Percent Effect [3],Percent Effect [4],Percent Effect (Trypanosoma cruzi),Percent Effect [5],Percent Effect [6],Percent Effect (Homo sapiens),Percent Effect [7],Percent Effect [8],Percent Effect [9]
Cc1ccc(-c2noc(CN3CCOC(CN(C)C)C3)n2)cc1F (configuration not stated),-2.58%,-8.11%,-2.88%,2.97%,-3.99%,-4.25%,-0.539%,20.6%,1.98%,-1.22%,2.19%
CC(C)c1nnc2n1CCN(C(=O)c1ccc(OCC(N)=O)cc1)C2,-8.09%,18.2%,-2.69%,-4.74%,4.41%,-1.9%,9.62%,4.02%,6.67%,11.8%,-16.8%
Cc1cc2nc(SCC(=O)N3CCCC3)n(C(C)C)c(=O)c2[nH]1,-2.21%,21.1%,-3.68%,-13.3%,2.63%,-1.18%,19.5%,17.9%,1.06%,10.4%,-6.22%
CC(CN1CCC2(CC1)c1nc[nH]c1CCN2S(C)(=O)=O)C(F)(F)F (configuration not stated),-5.83%,4.17%,-4.55%,0.526%,-2.62%,-1.77%,8.07%,-8.95%,3.16%,2.56%,-1.32%
N#Cc1ccc(S(=O)(=O)NC(=O)C2CC2)c(C(F)(F)F)c1,-6.08%,21.6%,-10.9%,20.8%,4.81%,-6.41%,6.49%,7.08%,6.4%,23.5%,-7.62%
CN(Cc1ccc(F)cc1)CC1(O)CCN(C(=O)c2ccccc2)C1 (configuration not stated),-1.26%,4.05%,9.4%,2.19%,-8.1%,1.16%,9.98%,15.7%,2.15%,6.49%,13.1%
COCc1nn(C(C)C)c2c1CCN(Cc1cccs1)C2,-0.481%,11%,1.5%,8.32%,0.198%,-0.798%,12.4%,-11.8%,7.29%,16.1%,-1.6%
O=C(COCc1nc(-c2ccncc2)no1)N1CCCCCC1,-5.55%,5.2%,-3.82%,21.3%,-35.1%,-55.2%,8.65%,15.5%,5.38%,13.6%,120%
COCCCC1CCCN(C(=O)CCc2cc(O)no2)C1 (configuration not stated),0.503%,4.17%,-6.36%,2.98%,1.46%,13.2%,18.2%,12.3%,8.42%,15.4%,-2.19%
OCC1CCCN1c1cc(N2CCN(c3ccccn3)CC2)ncn1 (configuration not stated),-1.51%,2.6%,5.09%,12.8%,-1.27%,3.58%,0.889%,13.3%,5.71%,7.06%,-17.6%
O=C(O)C1CCCCN1C(=O)c1cccc(C(F)(F)F)c1 (configuration not stated),-6.15%,13.2%,-2.92%,7.67%,1.4%,-2.88%,2.62%,-1.55%,4.43%,16.1%,3.59%
CC(=O)c1cccc(OCCCC(=O)N(C)Cc2cccc(O)c2)c1,-2.9%,2.7%,5.1%,4.56%,0.193%,4.29%,3.28%,8.19%,-0.529%,0%,-3.66%
c1ccc(Cc2noc(CNC3CCc4ncnn4C3)n2)cc1 (configuration not stated),-2.79%,16.2%,-4.03%,4.98%,3.81%,-3.88%,8.44%,1.98%,10.9%,25.6%,-5.11%
CCCC(Nc1c(C#N)c(=O)n(C)c(=O)n1C)c1ccc(F)cc1F (configuration not stated),-5.68%,10.1%,0.965%,11%,5.19%,4.18%,0.573%,1.79%,7.39%,13.9%,-4.28%
COC(=O)CCc1c(C)nc2cc(O)nn2c1C,-4.39%,20.8%,-48.9%,6.03%,1.31%,-3.92%,9.46%,6.61%,9.71%,21.9%,-9.77%
Cc1ccc(F)c(-n2nnc(C(=O)O)c2-c2ccncc2)c1,-0.715%,13.2%,2.72%,-1.83%,-3.8%,-2.37%,22.7%,-8.42%,3.19%,10.4%,-1.85%
COc1ccnc(C(=O)N2CCCC(c3noc(C)n3)C2)c1 (configuration not stated),-0.16%,-7.59%,1.48%,5.56%,-0.85%,0.76%,3.03%,-3.33%,-2.46%,-1.27%,-3.23%
CCc1nc(C2CCCN2Cc2nc3ccccc3o2)no1 (configuration not stated),-0.183%,2.6%,6.37%,9.09%,1.67%,2.74%,2.67%,-1.25%,-2.86%,0%,2.53%
Cc1cc(C)n(-c2cncc(NCCNC(=O)C(C)C)n2)n1,-6.42%,8.11%,-5.29%,-1.97%,-3.03%,0.248%,10.4%,-9.83%,4.3%,6.17%,-5.51%
CCN1CCN(Cc2ccnc(-c3cccnc3)n2)CC1,-8.52%,20.3%,0.102%,1.94%,-0.79%,-1.62%,15.3%,-6.28%,4.3%,16.9%,-29.4%
CC(NC(=O)CCc1cccs1)c1nnc2n1CCC2 (configuration not stated),-4.31%,2.7%,-7.36%,7.21%,1.95%,-0.554%,7.18%,-0.332%,5.94%,18.3%,1.69%
CCOc1cccc(C(C)NC(=O)N2CCC(C(N)=O)CC2)c1 (configuration not stated),-2.51%,2.7%,-1.93%,5.06%,-1.93%,-0.952%,3.97%,14.3%,3.7%,9.76%,-1.95%
